# PubChem BioAssay (EPA / NIEHS)
# Values joined by “and” are separate entries in the source; they are usually repeats but may differ in a detail not shown here. Identical values can stand only once. Inconclusive results are not listed. More than one record can exist for a structure, and the calls need not agree. Active and inactive are the calls of the source. How the source made its calls, unless noted: active means hit-call score of the fitted dose curve at least 0.9, where 1 is the maximum; inactive means score below 0.9.
# What was measured:
# [1] = ATG_TCF_b_cat_CIS: Attagene CIS-FACTORIAL HepG2 Assay for human T-Cell-Factor with beta-catenin (TCF/b-cat) (AID 2282965); settings: HepG2 TCF/beta-catenin cis-reporter transcription, actives raise or lower the signal
# Procedure, shortened: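 HepG2, transient MRTU transfection, cis-element-driven reporters (endogenous TFs). 24 h compound exposure. Readout: reporter mRNA by RT-PCR + 6-FAM primer extension, HpaI digest, capillary electrophoresis. Gain/loss fit vs DMSO baseline.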
# [2] = ATG_TAL_CIS: Attagene CIS-FACTORIAL HepG2 Assay for human TAL Basal Promoter (AID 2282966); settings: HepG2 Attagene cis-factorial TAL promoter reporter; actives raise or lower the signal;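 further: background control endpoint measuring basal TAL promoter reporter mRNA not a specific factor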
# Procedure, shortened: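 Transiently transfected HepG2 (cis-regulated reporter units), 24 h treatment, mRNA read by fluorescent CE after RT-PCR; bidirectional fit, DMSO baseline.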
# [3] = ATG_TGFb_CIS: Attagene CIS-FACTORIAL HepG2 Assay for human Transforming Growth Factor (TGF) (AID 2282967); settings: HepG2 Attagene CIS TGFb reporter, mRNA transcription; actives raise or lower the signal
# Procedure, shortened: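 After a 24-hour incubation with compound, transfected HepG2 cells were lysed for RNA; reporter cDNA was amplified, fluorescently end-labeled and separated by CE. DMSO served as baseline for bidirectional fits.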
# [4] = ATG_VDRE_CIS: Attagene CIS-FACTORIAL HepG2 Assay for human Vitamin D Receptor Element (VDRE) (AID 2282968); settings: HepG2 VDRE cis-reporter transcription, actives raise or lower the signal
# Procedure, shortened: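 Transient MRTU transfection of HepG2, 24 h compound exposure. Readout: reporter transcripts via RT-PCR and capillary electrophoresis, fluorescence. Bidirectional fit vs DMSO.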
# [5] = target: Nuclear receptor subfamily 1 group I member 3 (Homo sapiens) (UniProt Q14994); experiment: ATG_CAR_TRANS: Attagene TRANS-FACTORIAL HepG2 Assay for human Constitutive Androstane Receptor (CAR) (AID 2282969; active means hit-call score of the fitted dose curve at least 0.9, where 1 is the maximum;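 further: activators raise reporter mRNA above DMSO so AC50 marks induction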); settings: HepG2 Attagene TRANS-FACTORIAL CAR reporter
# Procedure, shortened: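 Transiently transfected HepG2, multiplex TRANS reporters (CAR-Gal4 chimera driving GAL4-UAS reporter). 24 h dosing. Readout: reporter transcript by RT-PCR + capillary electrophoresis, fluorescence intensity; positive direction vs DMSO.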
# [6] = target: X-box-binding protein 1 (Homo sapiens) (UniProt P17861); experiment: ATG_Xbp1_CIS: Attagene CIS-FACTORIAL HepG2 Assay for human X-box Binding Protein 1 (XBP1) (AID 2282972); settings: HepG2 XBP1 cis-element reporter, Attagene multiplex; actives raise or lower the signal
# Procedure, shortened: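 Human hepatoma HepG2, cis-element reporter system, 24 h treatment; mRNA quantified by RT-PCR/CE fluorescence; fit relative to DMSO.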
# [7] = ATG_M_19_TRANS: Attagene TRANS-FACTORIAL HepG2 Assay for M19 Transcription Factor (Internal Marker) (AID 2282974; active means hit-call score of the fitted dose curve at least 0.9, where 1 is the maximum); settings: HepG2 Attagene TRANS-FACTORIAL M19 internal marker reporter
# Procedure, shortened: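 Multiplexed TRANS format: HepG2 liver cells bearing transient GAL4-UAS reporter units, chemical treatment 24 h, reporter transcripts quantified by RT-PCR plus capillary electrophoresis. DMSO defines baseline.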
# [8] = ATG_GAL4_TRANS: Attagene TRANS-FACTORIAL HepG2 Assay for GAL4 (Internal Marker) (AID 2282976; active means hit-call score of the fitted dose curve at least 0.9, where 1 is the maximum); settings: HepG2 Attagene TRANS GAL4 internal marker reporter
# Procedure, shortened: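 HepG2 cells transiently transfected with multiplexed GAL4-UAS reporter constructs were dosed for 24 h. Reporter mRNA was measured by RT-PCR, 6-FAM primer extension, HpaI digestion and capillary electrophoresis, and gain of signal was fitted relative to DMSO.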
# [9] = target: Estrogen receptor (Homo sapiens) (UniProt P03372); experiment: ATG_ERa_TRANS: Attagene TRANS-FACTORIAL HepG2 Assay for human Estrogen Receptor alpha (ERa) (AID 2282970; active means hit-call score of the fitted dose curve at least 0.9, where 1 is the maximum); settings: HepG2 Attagene TRANS ERa GAL4 reporter, mRNA
# Procedure, shortened: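 One of 30 multiplexed endpoints from a HepG2 TRANS system, this one reports ERa-Gal4-driven reporter mRNA. Transcripts were quantified 24 hours post-dosing by fluorescent RT-PCR and capillary electrophoresis, with activity scored as induction over DMSO.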
# [10] = target: Steroid hormone receptor ERR1 (Homo sapiens) (UniProt P11474); experiment: ATG_ERRa_TRANS: Attagene TRANS-FACTORIAL HepG2 Assay for human Estrogen-Related Receptor alpha (ERRa) (AID 2282971; active means hit-call score of the fitted dose curve at least 0.9, where 1 is the maximum); settings: HepG2 Attagene TRANS reporter, ERRa transactivation
# Procedure, shortened: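 HepG2 cells transiently transfected with multiplexed GAL4-UAS reporter units reading chimeric ERRa-Gal4 activity; 24 h compound exposure. Reporter mRNA measured by RT-PCR, 6-FAM labelling, HpaI digest and capillary electrophoresis; gain of signal fitted versus DMSO baseline.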
# Chain of Estrogen receptor (Homo sapiens) (P03372 whole entry, looked up, the tested form may be a part): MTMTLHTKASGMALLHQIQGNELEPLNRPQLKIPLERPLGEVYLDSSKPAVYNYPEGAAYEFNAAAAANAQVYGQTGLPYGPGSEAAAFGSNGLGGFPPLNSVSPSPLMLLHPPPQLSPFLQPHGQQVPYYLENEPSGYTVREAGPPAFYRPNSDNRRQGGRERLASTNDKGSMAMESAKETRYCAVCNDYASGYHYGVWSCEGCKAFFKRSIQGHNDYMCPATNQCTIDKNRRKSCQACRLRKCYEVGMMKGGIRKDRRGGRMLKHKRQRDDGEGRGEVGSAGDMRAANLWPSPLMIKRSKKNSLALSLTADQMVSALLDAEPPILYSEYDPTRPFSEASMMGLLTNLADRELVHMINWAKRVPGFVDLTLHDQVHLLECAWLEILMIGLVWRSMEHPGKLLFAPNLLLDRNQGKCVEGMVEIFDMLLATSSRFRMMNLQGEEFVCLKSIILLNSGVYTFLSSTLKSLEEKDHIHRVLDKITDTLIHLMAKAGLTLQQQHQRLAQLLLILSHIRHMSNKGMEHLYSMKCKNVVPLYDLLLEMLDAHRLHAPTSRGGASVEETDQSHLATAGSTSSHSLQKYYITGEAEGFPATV
# Chain of Nuclear receptor subfamily 1 group I member 3 (Homo sapiens) (Q14994 whole entry, looked up, the tested form may be a part): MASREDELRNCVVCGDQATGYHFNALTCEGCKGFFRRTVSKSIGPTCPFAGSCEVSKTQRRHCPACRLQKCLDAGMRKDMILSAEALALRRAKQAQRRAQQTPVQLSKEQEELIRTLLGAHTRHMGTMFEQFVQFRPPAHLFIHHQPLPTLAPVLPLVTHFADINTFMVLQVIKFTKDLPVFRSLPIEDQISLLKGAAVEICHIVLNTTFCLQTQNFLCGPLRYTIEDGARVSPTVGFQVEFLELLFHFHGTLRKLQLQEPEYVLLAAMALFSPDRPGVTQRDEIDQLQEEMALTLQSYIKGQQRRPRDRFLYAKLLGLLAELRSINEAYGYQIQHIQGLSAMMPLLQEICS
# Chain of X-box-binding protein 1 (Homo sapiens) (P17861 whole entry, looked up): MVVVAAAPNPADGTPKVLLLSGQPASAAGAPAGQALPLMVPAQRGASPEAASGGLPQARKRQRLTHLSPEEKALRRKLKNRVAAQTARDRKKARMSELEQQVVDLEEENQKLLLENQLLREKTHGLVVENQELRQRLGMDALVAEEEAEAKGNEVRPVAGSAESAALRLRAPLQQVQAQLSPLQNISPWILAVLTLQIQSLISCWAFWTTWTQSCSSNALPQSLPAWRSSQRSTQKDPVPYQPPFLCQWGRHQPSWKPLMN
# Chain of Steroid hormone receptor ERR1 (Homo sapiens) (P11474 whole entry, looked up, the tested form may be a part): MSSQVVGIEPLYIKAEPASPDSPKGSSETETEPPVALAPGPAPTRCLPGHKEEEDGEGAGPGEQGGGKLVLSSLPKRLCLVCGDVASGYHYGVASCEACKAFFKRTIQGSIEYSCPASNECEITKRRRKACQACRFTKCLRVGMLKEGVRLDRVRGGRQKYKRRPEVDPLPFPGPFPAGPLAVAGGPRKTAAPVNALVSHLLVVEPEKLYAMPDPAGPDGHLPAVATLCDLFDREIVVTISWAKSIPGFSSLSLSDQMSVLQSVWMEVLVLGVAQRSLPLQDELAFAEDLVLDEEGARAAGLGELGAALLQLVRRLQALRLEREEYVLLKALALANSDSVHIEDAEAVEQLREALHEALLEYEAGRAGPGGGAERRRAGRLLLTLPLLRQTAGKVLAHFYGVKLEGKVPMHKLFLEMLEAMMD
compound,measurement,setting,value
CC[C@H](c1ccc(O)cc1)[C@@H](CC)c1ccc(O)cc1,AC50,[1],9.79 µM (active) and 15.4 µM (active) and 11.1 µM (active)
same,outcome,[1],inactive
same,outcome,[2],inactive
same,outcome,[3],inactive
same,AC50,[4],3.47 µM (active) and 2.97 µM (active)
same,outcome,[4],inactive
same,outcome,[5],inactive
same,outcome,[6],inactive
same,outcome,[7],inactive
same,outcome,[8],inactive
CCCCC[C@H](O)CC(=O)CCc1ccc(O)c(OC)c1,outcome,[1],inactive
same,outcome,[2],inactive
same,outcome,[3],inactive
same,AC50,[4],27.7 µM (active)
same,outcome,[5],inactive
same,outcome,[9],inactive
same,outcome,[10],inactive
same,outcome,[6],inactive
same,outcome,[8],inactive
CCCCCCC(=O)O,outcome,[1],inactive
same,outcome,[2],inactive
same,outcome,[3],inactive
same,outcome,[4],inactive
same,outcome,[5],inactive
same,outcome,[9],inactive
same,outcome,[10],inactive
same,outcome,[6],inactive
same,outcome,[7],inactive
same,outcome,[8],inactive
CC#C[C@]1(O)CC[C@H]2[C@@H]3CCC4=CC(=O)CCC4=C3[C@@H](c3ccc(N(C)C)cc3)C[C@@]21C,AC50,[1],11.3 µM (active) and 26.2 µM (active)
same,AC50,[3],8.06 µM (active) and 26.5 µM (active)
same,outcome,[3],inactive
same,outcome,[9],inactive
CCC(=C(c1ccc(O)cc1)c1ccc(OCCN(C)C)cc1)c1ccccc1,AC50,[1],3.39 µM (active)
same,outcome,[1],inactive
same,AC50,[2],10.4 µM (active)
same,outcome,[2],inactive
same,outcome,[3],inactive
same,AC50,[4],3.53 µM (active) and 7.1 µM (active) and 2.37 µM (active)
same,outcome,[4],inactive
same,outcome,[5],inactive
same,outcome,[10],inactive
same,outcome,[8],inactive
Cc1ccc(S(=O)(=O)O)c(C)c1,outcome,[1],inactive
same,outcome,[2],inactive
same,outcome,[3],inactive
same,outcome,[4],inactive
same,outcome,[5],inactive
same,outcome,[9],inactive
same,outcome,[10],inactive
same,outcome,[6],inactive
same,outcome,[8],inactive
O=c1c(-c2ccc(O)cc2)coc2cc(O)ccc12,AC50,[1],27.9 µM (active)
same,outcome,[1],inactive
same,outcome,[2],inactive
same,outcome,[3],inactive
same,outcome,[5],inactive
same,outcome,[8],inactive
OCCC(F)(F)C(F)(F)C(F)(F)C(F)(F)C(F)(F)C(F)(F)C(F)(F)C(F)(F)F,AC50,[1],33.4 µM (active)
same,outcome,[1],inactive
same,outcome,[2],inactive
same,outcome,[3],inactive
same,AC50,[4],25.8 µM (active) and 150 µM (active)
same,outcome,[5],inactive
same,AC50,[9],7.75 µM (active)
same,outcome,[9],inactive
CCC(C)(C)C1CCC(O)CC1 (stereo not drawn),AC50,[1],100 µM (active)
same,outcome,[1],inactive
same,outcome,[2],inactive
same,outcome,[3],inactive
same,outcome,[4],inactive
same,outcome,[5],inactive
same,outcome,[8],inactive
NC(=O)N1C(=O)C(C(=O)c2cc(Cl)cs2)c2cc(F)c(Cl)cc21 (stereo not drawn),outcome,[1],inactive
same,outcome,[2],inactive
same,outcome,[3],inactive
same,AC50,[4],9.88 µM (active)
same,outcome,[9],inactive
same,outcome,[10],inactive
O=C(O)c1ccccc1C(c1ccc(O)cc1)c1ccc(O)cc1,AC50,[1],166 µM (active)
same,outcome,[1],inactive
same,outcome,[3],inactive
same,outcome,[10],inactive
same,outcome,[8],inactive
CCc1nn(C2CCCCC2)c2cc(C3(C#N)CCC(C(=O)O)CC3)ccc12 (stereo not drawn),AC50,[1],52.3 µM (active)
same,outcome,[2],inactive
same,outcome,[3],inactive
same,AC50,[4],48.7 µM (active)
same,outcome,[9],inactive
same,outcome,[6],inactive
CCCOc1sc(C(=O)N2CCC(c3cc(CN)ccc3F)CC2)c(C)c1Br,outcome,[1],inactive
same,outcome,[3],inactive
same,outcome,[4],inactive
same,outcome,[9],inactive
same,outcome,[6],inactive
O=[N+]([O-])c1ccc(O)cc1,outcome,[1],inactive
same,outcome,[3],inactive
same,outcome,[4],inactive
same,outcome,[9],inactive
same,outcome,[6],inactive
same,outcome,[8],inactive
CCCCC(CC)COC(=O)CCCCC(=O)OCc1ccccc1 (stereo not drawn),outcome,[1],inactive
same,outcome,[3],inactive
same,outcome,[4],inactive
same,outcome,[9],inactive
Nc1cccc2c(N)cccc12,outcome,[1],inactive
same,outcome,[3],inactive
same,outcome,[4],inactive
same,outcome,[5],inactive
same,outcome,[9],inactive
CCCCCCCCCCCCc1ccccc1S(=O)(=O)O,outcome,[1],inactive
same,outcome,[3],inactive
same,outcome,[4],inactive
same,outcome,[5],inactive
same,outcome,[9],inactive
same,outcome,[6],inactive
O=C(O)Cc1cc(I)c(Oc2cc(I)c(O)c(I)c2)c(I)c1,outcome,[1],inactive
same,outcome,[3],inactive
same,AC50,[4],18.1 µM (active) and 23 µM (active)
same,outcome,[9],inactive
same,outcome,[8],inactive
CN1CCN(c2ccccc2/C=C2\SCCN(c3ccc(Cl)c(Cl)c3)C2=O)CC1,outcome,[1],inactive
same,outcome,[3],inactive
same,outcome,[4],inactive
same,outcome,[5],inactive
same,outcome,[9],inactive
same,outcome,[10],inactive
same,outcome,[8],inactive
O=C1OC2(c3ccccc31)c1cc(Br)c(O)c(Br)c1Oc1c2cc(Br)c(O)c1Br,outcome,[1],inactive
same,outcome,[3],inactive
same,AC50,[4],56.4 µM (active)
same,outcome,[4],inactive
same,outcome,[5],inactive
same,outcome,[9],inactive
same,outcome,[8],inactive
CCN(CC)CCNc1ccc(CNC=O)c2sc3ccc(OC)cc3c(=O)c12,outcome,[1],inactive
same,outcome,[3],inactive
same,AC50,[4],0.689 µM (active)
same,AC50,[9],1.05 µM (active)
same,outcome,[10],inactive
same,AC50,[6],0.766 µM (active)
same,AC50,[8],3.36 µM (active)
OC1CCC(C2CCCCC2)CC1 (stereo not drawn),outcome,[1],inactive
same,outcome,[3],inactive
same,outcome,[4],inactive
same,outcome,[10],inactive
same,outcome,[6],inactive
same,outcome,[7],inactive
same,outcome,[8],inactive
CCOC(=O)CC(O)(CC(=O)OCC)C(=O)OCC,outcome,[1],inactive
same,outcome,[3],inactive
same,outcome,[4],inactive
same,outcome,[5],inactive
same,outcome,[9],inactive
same,outcome,[8],inactive
N#C[C@@H]1CC(F)(F)CN1C(=O)CNC1CC2CCC(C1)N2c1ncccn1 (stereo partly drawn),outcome,[1],inactive
same,outcome,[3],inactive
same,outcome,[9],inactive
same,outcome,[10],inactive
same,outcome,[6],inactive
same,outcome,[8],inactive
CCCCCCCCCCCCCC[N+](C)(C)C,AC50,[1],17.2 µM (active) and 7.58 µM (active)
same,outcome,[3],inactive
same,outcome,[4],inactive
same,outcome,[9],inactive
same,AC50,[10],25.7 µM (active)
same,outcome,[10],inactive
same,outcome,[8],inactive
